This is a sample that favours compounds with a hit; in the whole collection about 3.4% have one here.
TEAD-YAP inh – TEAD-YAP interaction inhibition. HEK-TIYL cells, TEAD-Gal4/YAP UAS-luciferase luminescence. inhibition, % at 9.12 µM. hit rate 1.4% among 640,000. AID 1259422; in the data active = inhibition above about 32%;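 note: 0% = median of test compound wells and 100% = reference inhibitor wells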
MITF primary – blocks human microphthalmia-associated transcription factor | AlphaScreen MITF homodimerization, bead proximity signal | inhibition, % at 2.6 µM | hit rate 0.91% among 650,000 | AID 1259374; in the data active = inhibition above about 50%;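 note: 0% = vehicle wells with protein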
FBW7 act – activators of human E3 ligase FBW7. Q969H0. AlphaScreen FBW7–phospho-cyclin E peptide binding, activator screen. normalized activity (activation), % at 26.1 µM. hit rate 0.13% among 650,000; in the data active = normalized activity above about 1.9%;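 note: purified mutant Fbw7 with reduced substrate affinity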
GPR151 activ – activators of human GPR151; hit rate 1% among 650,000; Q8TDV0; activation, % at 11.2 µM; PathHunter beta-arrestin GPR151 cells, luminescence; in the data active = activation above about 4.9%;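 note: 0% = median of compound wells and 100% = cells with positive control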
MITF confirm – confirmation of human MITF inhibitors; shares compounds with MITF primary; AlphaScreen MITF homodimerization, biotin/His-MITF beads; inhibition, % at 2.6 µM; hit rate 16% among 4,700;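 active = inhibition above a cutoff derived from the DMSO control wells, cut at about 28% in these data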;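 note: 0% = MITF dimer wells with DMSO only; inhibitors lower the bead chemiluminescence by keeping MITF from dimerizing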
AlphaScreen DR – optically interferes with AlphaScreen signal in dose response. shares compounds with MITF primary. AlphaScreen optical interference counterscreen, cell-free. IC50, µM. hit rate 6% among 480. AID 1259373; call rule not given here
AS interf ctr – counter-screen: compounds optically interfering with AlphaScreen | hit rate 7.6% among 4,700 | shares compounds with MITF primary | inhibition, % at 2.6 µM | AID 1259376 | LysRS AlphaScreen counterscreen, signal interference, triplicate;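 active = inhibition above a cutoff derived from the DMSO control wells, cut at about 30% in these data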
GPR151 confirm – human GPR151 activation, confirmation screen | shares compounds with GPR151 activ | GPR151 PathHunter beta-arrestin cells, luminescence, 90 min; % of EA-reagent control over plate median | activation, % at 11.2 µM | 6,700 tested, under 10 active | AID 1508609;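 active = mean percent activation across replicates above the confirmation screen cutoff of 4.91%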
GPR119 counter – activates human GPR119 in a GPR151 counter-screen; shares compounds with GPR151 activ; GPR119 PathHunter beta-arrestin cells, luminescence, 90 min; 0 = compound-well median, 100 = enzyme-acceptor control; activation, % at 11.2 µM; hit rate 0.3% among 6,700; AID 1508611;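 active = mean percent activation in the counterscreen above 29.09%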;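 note: counterscreen on off-target GPR119 to flag nonselective hits from the GPR151 activator screen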
Target sequence (Q8TDV5 whole entry, looked up): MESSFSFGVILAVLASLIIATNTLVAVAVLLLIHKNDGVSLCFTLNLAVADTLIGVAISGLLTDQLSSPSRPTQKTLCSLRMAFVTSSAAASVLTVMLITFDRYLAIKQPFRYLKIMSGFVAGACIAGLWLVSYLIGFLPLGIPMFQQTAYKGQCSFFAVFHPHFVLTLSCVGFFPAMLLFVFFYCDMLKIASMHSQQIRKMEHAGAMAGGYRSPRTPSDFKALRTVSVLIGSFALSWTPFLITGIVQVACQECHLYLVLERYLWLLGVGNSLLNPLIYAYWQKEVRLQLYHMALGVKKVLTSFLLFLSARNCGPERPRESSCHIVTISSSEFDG
* hit, by the source's call; . = not tested or not shown.

SMILES	TEAD-YAP inh	MITF primary	FBW7 act	GPR151 activ	MITF confirm	AS interf ctr	GPR151 confirm	GPR119 counter	others
COc1ccccc1CC(=O)N1CC[C@@H]2[C@H](CCCN2C(=O)c2occc2C)C1	6	52*	0	7.3*	-6	0	0	7
CCN(C(=O)c1ccco1)c1nc2c(s1)CCc1oc(C)cc1-2	3	-2	0	-1	.	.	.	.
COC(=O)C1CN(c2ccc(Cl)cc2)N=C1C(C)=O (stereo not given)	8	-8	0	-1	.	.	.	.
CCOC(=O)N1CC(=O)Nc2ccccc2S1(=O)=O	1	66*	1	11*	17	17	0	10
Cc1ccccc1OCCOCCn1cnc2ccccc21	15	72*	0	4.9*	14	19	0	14
FC(F)(F)c1cccc(OCCCCNCCN2CCOCC2)c1	7	65*	0	5.8*	-2	9	0	-5
O=C(c1c(F)cccc1Cl)N(c1ccccc1)C1C=CS(=O)(=O)C1 (stereo not given)	-11	-4	0	1	.	.	.	.
COc1cc(OC)c(C(=O)OC2CCCC2=O)cc1OC (stereo not given)	5	76*	0	5.2*	67*	6	1	2	AlphaScreen DR=>7
CN(CC1COCCO1)c1nncc(-c2ccc3c(c2)OCO3)n1 (stereo not given)	-18	6	0	-1	.	.	.	.
CC(C)CCN1C(=O)CCc2cc(NC(=O)c3ccc4c(c3)OCO4)ccc21	-15	2	0	5.3*	.	.	-1	0
COc1ccc(OC)c(CN2CCN(Cc3ccc(C)cc3)CC2)c1	-3	83*	0	5.5*	1	7	-1	-19
COc1cc(C(=O)Oc2ccc3c(=O)c(Oc4cc(C)cc(C)c4)coc3c2)cc(OC)c1OC	2	3	0	1	.	.	.	.
COCCN1Cc2cc3cc(C)ccc3nc2OCC1=O	-2	14	0	7.2*	.	.	1	-4
CCOc1ccccc1CN1CCC(N2CCCC2)CC1	0	56*	0	9.2*	-11	-7	-1	-10
COCCNC(=O)CN(C)S(=O)(=O)c1ccc(C)cc1	8	19	1	0	.	.	.	.
O=C1c2c(O)ccc(O)c2C(=O)c2c(O)ccc(O)c21	14	43	0	3	.	.	.	.
c1cncc(CN2CCN(Cc3cccc4ccccc34)CC2)c1	-4	83*	0	11*	4	1	-1	-20
Cc1ccc(S(=O)(=O)N(C)Cc2ccccc2)cc1C(=O)O	2	3	0	2	.	.	.	.
O=C1Nc2ccc(S(=O)(=O)NCc3ccccc3)cc2C1=O	12	79*	0	6.1*	57*	13	0	-10	AlphaScreen DR=>6.1
CCN1CCN(CCOc2cc(C)ccc2C)CC1	4	65*	0	17*	6	12	0	-3
Clc1cc2c(c3ncccc13)OCN(CCCN1CCOCC1)C2	27	92*	0	5.2*	102*	100*	0	3
c1ccc(CN2CCC(Nc3nc(-c4cccs4)nc4c3ncn4-c3ccccc3)CC2)cc1	14	10	0	1	.	.	.	.
CC(C)N1CCC(CNC(=O)c2cc(Cc3ccc(F)cc3)no2)CC1	5	-7	0	2	.	.	.	.
Cc1ccc(N2C(=O)c3ccccc3NC2c2cccc([N+](=O)[O-])c2)cc1 (stereo not given)	-9	63*	0	8.6*	77*	6	0	-12	AlphaScreen DR=>5.2
O=C(O)c1cc(N=Cc2ccco2)ccc1O	-6	51*	0	5.0*	81*	-2	2	16	AlphaScreen DR=>6.5
SMILES	TEAD-YAP inh	MITF primary	FBW7 act	GPR151 activ	MITF confirm	AS interf ctr	GPR151 confirm	GPR119 counter	others
CCOc1ccc(C2C=C(c3ccc(F)cc3)Nc3nnnn32)cc1 (stereo not given)	-16	-14	0	3	.	.	.	.
COc1ccc(N2CC(NC(=O)C3CCCC3)CC2=O)cc1 (stereo not given)	4	12	0	-1	.	.	.	.
CCc1cc(OCCCCN2CCNCC2)ccc1Cl	-15	54*	0	6.4*	2	-1	0	5
Cc1ccc(-c2c(N3CCCCC3)c(=O)c2=O)cc1	0	-3	0	6.8*	.	.	0	-11
CC(C)N1CCC(=NNC(=O)c2ccc(C(C)(C)C)cc2)CC1	0	-6	0	6.7*	.	.	2	-2
CC(=O)c1cccc(OCCCCN2CCN(C)CC2)c1	7	55*	0	5.1*	3	16	0	6
CC1(C(=O)NC2CCCCCC2)CN(S(C)(=O)=O)CC(=O)N1c1ccc(F)cc1 (stereo not given)	9	12	0	-1	.	.	.	.
CCN(CC)c1nc(NCCCN2CCCC2=O)nc(NCCCN2CCCC2=O)n1	0	5	0	0	.	.	.	.
CC(=O)Nc1ccc(CN2CCN(c3ccccn3)CC2)cc1	-2	12	0	0	.	.	.	.
CC1=NN(c2ccc(C(=O)O)cc2)C(=O)/C1=C\c1ccc(-c2ccc(S(N)(=O)=O)cc2)o1	7	-1	0	-1	.	.	.	.
COc1ccc(/C=C\C(=O)Nc2c3c(nn2-c2cccc(Cl)c2)CSC3)cc1OC	-13	-9	0	0	.	.	.	.
COc1ccccc1/C=C/CN1CCN(Cc2ccc3c(c2)OCO3)CC1	-3	69*	0	6.1*	-1	1	0	-8
CCOC(=O)C1CCN(c2c(-c3ccccc3)c(=O)c2=O)CC1	-8	-7	0	-2	.	.	.	.
CCOC(=O)CCCCC(=O)c1[nH]c(=O)[nH]c1CNc1ccc(Br)cc1	3	27	1	-2	.	.	.	.
Cc1sc(NC(=O)c2ccco2)c(C(c2cccnc2)N2CCOCC2)c1C (stereo not given)	29	12	0	-1	.	.	.	.
CCOC(=O)N1CCN(C(=O)C2CCN(C/C(C)=C/c3ccccc3)CC2)CC1	2	58*	0	6.6*	11	12	0	7
Cc1cc(/C=C(\C#N)C(=O)N2CCc3ccccc3C2)c(C)n1C	-2	-1	0	1	.	.	.	.
Fc1ccccc1-c1cc(NCCCn2ccnc2)nc(-c2ccncc2)n1	3	62*	-1	7.5*	34*	41*	-1	-7
Cc1ccc(C)c(N2CCN(C(=O)CCc3nc(-c4ccccc4F)no3)CC2)c1	-3	-2	0	5.5*	.	.	1	9
CC1CCN(Cc2nnnn2CCCC(=O)N(C)C2CCOC2)CC1 (stereo not given)	3	4	0	8.7*	.	.	-1	-6

Screening data deposited in PubChem BioAssay by The Scripps Research Institute Molecular Screening Center.
